According to PubChem BioAssay AID1672 (Johns Hopkins Ion Channel Center, 2009):
In all, about 310,000 compounds went through this assay and about 2,600 (0.84%) were called active. This is one part of a sample in which actives are shown more often than they occur.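 How the source made its calls: active means fluorescence ratio B-score at or below minus 3 SD of library scores, with starting-brightness B-score within 2 SD (cut at about -4.2 in these data); inactive means the rest.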

Target: Inward rectifier potassium channel 2 (Mus musculus) (UniProt P35561)
Experiment: blocks the mouse Kir2.1 inward-rectifier potassium channel (AID 1672);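 further: channel flux triggered by added potassium and thallium sulfate stimulus; B-score of peak minus minimum fluorescence over baseline after thallium stimulus; more negative B-score means stronger Kir2.1 block with less thallium influx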
Conditions: HEK293-Kir2.1, FluxOR thallium flux fluorescence; at 10 µM; stronger effect = lower value

Chain of Inward rectifier potassium channel 2 (Mus musculus) (P35561 whole entry, looked up): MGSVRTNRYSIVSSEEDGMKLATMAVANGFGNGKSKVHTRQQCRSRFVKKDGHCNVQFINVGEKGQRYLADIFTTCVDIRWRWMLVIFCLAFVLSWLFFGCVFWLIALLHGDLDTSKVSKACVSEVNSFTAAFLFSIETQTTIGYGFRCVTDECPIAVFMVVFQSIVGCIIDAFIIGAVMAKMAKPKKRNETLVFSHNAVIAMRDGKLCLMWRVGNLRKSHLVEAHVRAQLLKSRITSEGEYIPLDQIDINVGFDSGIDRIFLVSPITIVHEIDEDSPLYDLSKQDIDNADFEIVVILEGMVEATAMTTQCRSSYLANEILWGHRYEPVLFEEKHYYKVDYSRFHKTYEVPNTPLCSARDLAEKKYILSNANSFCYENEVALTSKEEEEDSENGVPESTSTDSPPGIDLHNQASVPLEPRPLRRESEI

| Structure (SMILES) | B-score |
| --- | --- |
| CCN1CCN(CCNC(=O)c2ccc3c(c2)NC(=O)/C(=C\c2ccc(OC)c(OC)c2)S3)CC1 | -0.6 (inactive) |
| NS(=O)(=O)c1ccc(CCNC(=O)NC2CCCCC2)cc1 | -0.34 (inactive) |
| COc1ccccc1-c1nc(SC)n[nH]1 | 0.18 (inactive) |
| Cn1cccc1-c1nc2ccccc2n1C | -0.13 (inactive) |
| CCCc1nc(SCC(=O)Nc2ccc(S(=O)(=O)N(C)C)cc2)c2ccccc2n1 | 0.71 (inactive) |
| CCCOc1ccc(C2c3c(oc4cc(C)c(C)cc4c3=O)C(=O)N2CCCN2CCOCC2)cc1 (stereo unspecified) | 0.6 (inactive) |
| COc1ccc(Nc2cc(Cl)ccc2C(=O)O)cn1 | 2.53 (inactive) |
| N=c1n(CCc2ccccc2)c2ccccc2n1Cc1ccccc1F | -8.75 (active) |
| COc1cccc(CN(C)CC(=O)Nc2ccccc2C(=O)Nc2ccccc2)c1 | 0.2 (inactive) |
| Cc1nnc(SCC(=O)NCCOc2ccc(Cl)cc2)n1-c1ccccc1 | -0.16 (inactive) |
| CC(=O)C12CC(C)=C(C)CC1CC1C3CCC4=CC(=O)CCC4(C)C3CCC12C (stereo unspecified) | 0.6 (inactive) |
| CC(NC(=O)CCCC1CCCCC1)c1ccc(S(N)(=O)=O)cc1 (stereo unspecified) | -5.32 (active) |
| CC(=O)Nc1cccc(C(=O)OCC(=O)Nc2nnc(-c3ccccc3)o2)c1 | -2.17 (inactive) |
| Cc1nc(-c2ccccc2)sc1C1(C)CC(c2cccnc2)=NO1 (stereo unspecified) | -0.61 (inactive) |
| O=C(NCCc1ccco1)C(=O)NCCC1CCCCN1S(=O)(=O)c1ccccc1 (stereo unspecified) | -0.4 (inactive) |
| CCOCCCNCc1cc(Br)ccc1OCC | -0.16 (inactive) |
| CSc1nc2ccccc2c(=O)n1Cc1ccc(F)cc1 | -0.15 (inactive) |
| O=C1[C@H]2[C@@H](c3ccc(F)cc3)N3C(=O)N(c4ccc(C(F)(F)F)cc4)C(=O)[C@@]3(Cc3ccccc3)[C@H]2C(=O)N1C1CCCCC1 | -0.87 (inactive) |
| Cn1c(-c2ccco2)nc2cc3ccccc3cc21 | 0.04 (inactive) |
| CC(C)(C)S(=O)(=O)c1ccccc1-c1noc(-c2ccccc2)c1C(N)=O | -0.65 (inactive) |
| CSc1ccc(CN(C)CC(=O)NCc2ccc(F)cc2)cc1 | -4.3 (active) |

| Structure (SMILES) | B-score |
| --- | --- |
| CC1(C)C/C(=N/Nc2ccc([N+](=O)[O-])cc2[N+](=O)[O-])C(C)(C)O1 | -0.99 (inactive) |
| COc1cc(/C=N/NC(=O)c2cc(-c3ccccc3C)nc3ccccc23)cc(OC)c1O | 0.05 (inactive) |
| C=CCN(c1ccc(Cl)cc1)S(=O)(=O)c1cccc(C(=O)OCC(=O)N(C)C)c1 | -4.24 (active) |
| COc1cc(CNCc2ccc(OC)c3ccccc23)cc(OC)c1OC | -6.99 (active) |
| O=C(Nc1cccc(-c2cccc(Cl)c2)c1)C1CCN(C2CCC2)CC1 | -4.84 (active) |
| CCCCN(C(=O)c1ccc(S(=O)(=O)N2CCOCC2)cc1)C1CCS(=O)(=O)C1 (stereo unspecified) | -1.08 (inactive) |
| COc1ccc(Nc2ncnc3sc(-c4ccccc4)cc23)c(OC)c1 | 0 (inactive) |
| CCN(CC)CCOCCOc1ccc(Cl)c2ccccc12 | -2.53 (inactive) |
| CC(NCc1ccccc1OC1CCCC1)c1ccccc1 (stereo unspecified) | -12.7 (active) |
| Cc1csc(NC(=O)CSc2nc(=O)n(CCCN(C)C)c3c2CCC3)n1 | 1.14 (inactive) |
| COc1ccc(NC(=O)CCC(=O)N2CCN(S(=O)(=O)c3ccc(C)cc3)CC2)c(OC)c1 | -0.19 (inactive) |
| CCCC[C@@H]1CN=C(N)N1CCCC | 0 (inactive) |
| c1ccc2cc(OCCN3CCCC3)ccc2c1 | 1.22 (inactive) |
| COc1ccc(NC(=O)CN(C)C(=O)/C=C/c2cn(Cc3ccccc3)nc2-c2cccnc2)cc1 | 0.01 (inactive) |
| O=C(CSc1nnc(-c2ccco2)n1Cc1ccccc1)NC(=O)NCc1ccco1 | -1.04 (inactive) |
| COc1cccc(CC2(CO)CCCN(Cc3nc(-c4cccs4)oc3C)C2)c1 (stereo unspecified) | -0.22 (inactive) |
| Cc1sc(NC(=O)C2=COCCO2)c(C#N)c1C | -0.98 (inactive) |
| CCOc1ccc(NC(=O)CN(C)C(=O)COc2cccc(CC)c2)cc1OCC | -1.11 (inactive) |
| Cc1[nH][nH]c(=O)c1C(c1ccc2c(c1)OCO2)c1c(C)[nH][nH]c1=O | -0.12 (inactive) |
| FC(F)(F)c1ccc2c3n(nc2c1)CCN=C3c1ccc(Cl)cc1 | 0.62 (inactive) |
| CC1COc2ccccc2N1C(=O)c1cccnc1Cl (stereo unspecified) | -0.04 (inactive) |

| Structure (SMILES) | B-score |
| --- | --- |
| Cc1cccc(Nc2nc(NCCO)nc(N3CCCC3)n2)c1 | 0.27 (inactive) |
| C=CCOc1ccc(/C=C/C(=O)OC(C)C(=O)Nc2ccc(NC(C)=O)cc2)cc1 (stereo unspecified) | 1.98 (inactive) |
| COc1ccccc1CCNS(=O)(=O)c1cc2c3c(c1)C(C)C(=O)N3CCC2 (stereo unspecified) | -5.71 (active) |
| CC(=O)OC(C(=O)NC1CCCCC1)c1ccccc1 (stereo unspecified) | -0.67 (inactive) |
| COc1ccc2c(c1)C=CC1(O2)N(CCO)c2ccccc2C1(C)C (stereo unspecified) | -6.82 (active) |
| CCCCCCCCn1c2c(c(=N)c3c1CCC3)CCCC2 | -14.8 (active) |
| CN(CC(=O)Nc1cccc(F)c1)C(=O)C1=COCCO1 | -0.96 (inactive) |
| COc1ccc2c(c1)CCNC2Cc1ccc(OC)c(O)c1 (stereo unspecified) | 1.91 (inactive) |
| O=C(CSc1nc2ccccc2c(=O)n1CCCO)N1CCc2ccccc21 | 0.73 (inactive) |
| S=C(Nc1ccc(Br)cc1Cl)NC1CCN(Cc2ccccc2)CC1 | -0.65 (inactive) |
| Cc1ccc2nc(N3CCN(C(=O)c4ccco4)CC3)sc2c1 | -0.26 (inactive) |
| Cc1ccccc1NC(=O)NCC1CCN(Cc2cccc(Cl)c2)CC1 | -0.23 (inactive) |
| COc1ccccc1C(CNC(=O)c1cccc(NS(=O)(=O)c2ccc(Br)cc2)c1)N(C)C (stereo unspecified) | -1.8 (inactive) |
| CCCCCOc1ccc(CSC2=NCCN2)cc1[N+](=O)[O-] | -0.86 (inactive) |
| COc1ccc2c(c1)C(C)=CC(C)(C)N2C(=O)Nc1ccccc1 | -0.17 (inactive) |
| CCOc1ccc(NC(=O)COc2ccc(C(=O)N3CCC(C(N)=O)CC3)cc2OC)cc1 | 1.65 (inactive) |
| S=C(Nc1ccc(Br)cc1)NC1CCN(Cc2ccccc2)CC1 | -9.22 (active) |
| CCN1C(=O)[C@@H]2[C@@H](c3ccc(-c4ccccc4)cc3)N3CCCC[C@@]3(C(=O)OC)[C@@H]2C1=O | 2.48 (inactive) |
| Cc1c(NC(=O)C(C)OC(=O)c2c3c(nc4ccccc24)CCC(C)C3)c(=O)n(-c2ccccc2)n1C (stereo unspecified) | 0.01 (inactive) |
